# PubChem BioAssay (Tox21)
# Unmarked numbers belong to inactive results. Records with an inconclusive call do not appear. Where a call stands in place of a potency, no number is given. Active and inactive are the calls of the source. Unless noted, the call rests on the fitted dose curve; in most records, active means well fitted curve in the direction sought with a large enough effect in the repeat runs; inconclusive means weak or mixed curves; inactive means no such curve, though single readings can be large; an effect the other way counts as inactive or inconclusive.
# Key:
# [1] = qHTS assay for small molecules that induce genotoxicity in human embryonic kidney cells expressing luciferase-tagged ATAD5 (AID 651632); further: nearly all actives have a fitted effect of over 15% in size
# Summary of the method: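 Genotoxicity read-out via ATAD5-luciferase: HEK293T cells, 16 hr compound incubation at 37C, Amplite detection.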
# [2] = qHTS assay for small molecule agonists of the p53 signaling pathway - cell viability (AID 651633; calls by dose curve;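 further: p53RE-bla HCT reporter cells with a stable beta-lactamase p53 reporter; series mostly up to about 83 µM; nearly all actives have a fitted effect of over 30% in size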)
# Summary of the method: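 p53RE-bla cells, seeded at 4,000 per well and rested 5 h at 37 C/5% CO2, received compounds in DMSO for 16 h at 37 C. CellTiter-Glo was then added, and luminescence was read after 30 min at room temperature to gauge cytotoxicity.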
# [3] = qHTS assay for small molecules that induce genotoxicity in human embryonic kidney cells expressing luciferase-tagged ATAD5 - cell viability (AID 651634; calls by dose curve; further: nearly all actives have a fitted effect of over 25% in size)
# Summary of the method: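 Live-cell protease activity (CellTiter-Fluor, fluorescence) indicates viability. HEK293T cells with luciferase-tagged ATAD5; 15.5 hr compound treatment at 37C.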
# [4] = qHTS assay for small molecule disruptors of the mitochondrial membrane potential - cell viability (AID 720634; calls by dose curve;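 further: human HepG2 liver cancer cells; series mostly up to about 83 µM; nearly all actives have a fitted effect of over 20% in size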)
# Summary of the method: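 Human hepatoma HepG2 cells were treated for 1 hr with test chemicals, then given m-MPI dye and CellTiter-Glo. Cell viability reflects luminescence proportional to cellular ATP.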
# [5] = qHTS assay to test for compound auto fluorescence at 535 nm (green) in HepG2 cells (AID 720675)
# [6] = qHTS assay to test for compound auto fluorescence at 590 nm (red) in HEK293 cells (AID 720679)
# Summary of the method: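 Using HEK293 cells at 2,000 per well, the screen added 23 nL of each compound after cell attachment and incubated overnight (37C, 5% CO2). The plate reader then captured red-label fluorescence, Ex/Em 540/590nm.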
# [7] = qHTS assay to test for compound auto fluorescence at 535 nm (green) in HEK293 cells (AID 720680)
# [8] = qHTS assay to test for compound auto fluorescence at 460 nm (blue) in HEK293 cell free culture (AID 720681)
# Summary of the method: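 Test compounds were pinned into cell-free culture medium (DMEM with 10% FBS) and fluorescence was read directly at Ex/Em 405/460 nm. Signals were expressed as fluorescence equivalents of triamterene, with DMSO vehicle as control.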
# [9] = qHTS assay to test for compound auto fluorescence at 535 nm (green) in HEK293 cell free culture (AID 720682)
# Summary of the method: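 Green-label autofluorescence (485 nm excitation, 535 nm emission) measured on compound added to cell-free culture medium (DMEM, 10% FBS). Output is expressed relative to fluorescein.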
# [10] = qHTS assay to test for compound auto fluorescence at 590 nm (red) in HEK293 cell free culture (AID 720683)
# Summary of the method: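 Tox21 10K library compounds were pinned into cell-free DMEM with 10% FBS and fluorescence was read at excitation 540 nm. Activity is expressed as Rose Bengal sodium equivalency.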
# [11] = qHTS assay to test for compound auto fluorescence at 590 nm (red) in HepG2 cell free culture (AID 720684)
# Summary of the method: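 Red fluorescence (540 nm excitation, 590 nm emission) was measured after compound transfer into cell-free MEM supplemented with 10% FBS. Values are equivalencies against Rose Bengal sodium.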
# [12] = qHTS assay to test for compound auto fluorescence at 460 nm (blue) in HepG2 cell free culture (AID 720685)
# Summary of the method: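 Compound (23 nL) or DMSO pinned into cell-free MEM with 10% FBS; blue fluorescence read at 405/460 nm excitation/emission, expressed as auto-fluorescence equivalency to triamterene.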
# [13] = qHTS assay to test for compound auto fluorescence at 535 nm (green) in HepG2 cell free culture (AID 720686)
# [14] = qHTS assay to test for compound auto fluorescence at 460 nm (blue) in HepG2 cells (AID 720687)
# Summary of the method: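 Cells (2,000/well in MEM with 10% FBS) attached overnight at 37 C, then were exposed to compound or DMSO for 1 hr at 37 C, 5% CO2. Fluorescence read at Ex/Em 405/460 nm, expressed as triamterene-equivalent signal.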
# [15] = target: Glucocorticoid receptor (Homo sapiens) (UniProt P04150); experiment: qHTS assay to identify small molecule agonists of the glucocorticoid receptor (GR) signaling pathway (AID 720691; active means well fitted activation curve with a large enough effect in the signal ratio in the repeat runs, not every such curve was filed as active; the % refers to the signal ratio)
# Summary of the method: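 Beta-lactamase reporter activity, read as fluorescence intensity, was measured in GR-bla HeLa cells exposed to compounds for 18 h at 37 C and then loaded with LiveBLAzer B/G FRET substrate for 2 h at room temperature.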
# [16] = qHTS assay for small molecule disruptors of the mitochondrial membrane potential (AID 720635); further: potency means the concentration at half of the fitted maximal effect
# Summary of the method: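 HepG2 cells (2,000/well) attached overnight at 37C, then took compound for 1 hr at 37C, 5% CO2. Mito-MPS dye was added for 30 min; fluorescence was read at 490/535 nm (monomers) and 540/590 nm (aggregates).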
# [17] = qHTS assay to test for compound auto fluorescence at 590 nm (red) in HepG2 cells (AID 720674)
# Summary of the method: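 Rose Bengal sodium served as the red fluorophore standard. HepG2 monolayers (overnight attachment, MEM with 10% FBS) were exposed to test compounds for 1 hr at 37 C and read at Ex 540/Em 590 nm.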
# [18] = qHTS assay to test for compound auto fluorescence at 460 nm (blue) in HEK293 cells (AID 720678)
# Summary of the method: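 Measured: blue fluorescence (Ex 405/Em 460 nm) of compound-treated HEK293 cells, incubated overnight at 37C with 5% CO2 and scaled to triamterene equivalents.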
# [19] = target: Glucocorticoid receptor (Homo sapiens) (UniProt P04150); experiment: qHTS assay to identify small molecule antagonists of the glucocorticoid receptor (GR) signaling pathway (AID 720692; active means well fitted inhibition curve with a large enough effect in the signal ratio in the repeat runs, not every such curve was filed as active; the % refers to the signal ratio)
# Summary of the method: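 Fluorescence from cleaved LiveBLAzer B/G FRET substrate reports GRE-driven beta-lactamase in HeLa cells; compounds are tested against 5 nM dexamethasone (final) over 18 h at 37 C, substrate incubation 2 h at room temperature.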
# Sequence of Glucocorticoid receptor (Homo sapiens) (P04150 whole entry, looked up): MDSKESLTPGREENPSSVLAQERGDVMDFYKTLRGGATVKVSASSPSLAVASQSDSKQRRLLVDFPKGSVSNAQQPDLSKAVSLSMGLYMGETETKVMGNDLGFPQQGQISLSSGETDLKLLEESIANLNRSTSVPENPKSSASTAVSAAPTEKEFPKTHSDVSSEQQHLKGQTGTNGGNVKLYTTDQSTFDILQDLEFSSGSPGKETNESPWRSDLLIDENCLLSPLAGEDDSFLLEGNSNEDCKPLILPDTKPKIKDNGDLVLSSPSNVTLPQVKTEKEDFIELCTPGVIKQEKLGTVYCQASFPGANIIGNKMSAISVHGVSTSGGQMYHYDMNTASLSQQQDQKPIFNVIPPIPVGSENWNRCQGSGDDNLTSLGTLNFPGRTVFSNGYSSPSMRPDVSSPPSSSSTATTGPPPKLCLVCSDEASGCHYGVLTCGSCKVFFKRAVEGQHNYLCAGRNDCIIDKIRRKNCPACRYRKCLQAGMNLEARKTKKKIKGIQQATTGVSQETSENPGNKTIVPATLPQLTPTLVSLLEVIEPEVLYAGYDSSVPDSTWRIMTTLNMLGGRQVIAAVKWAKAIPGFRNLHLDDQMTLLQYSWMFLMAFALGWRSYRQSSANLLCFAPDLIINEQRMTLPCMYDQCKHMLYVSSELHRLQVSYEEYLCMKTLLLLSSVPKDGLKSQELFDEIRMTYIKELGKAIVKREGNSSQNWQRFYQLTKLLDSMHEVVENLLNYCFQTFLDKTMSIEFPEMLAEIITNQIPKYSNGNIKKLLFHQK
smiles,measurement,setting,value
C[Si](C)=O,activation,[1],0.434% [at 8.08 µM]
same,"activity change, negative = cytotoxicity",[2],15.5% [at 8.08 µM]
same,"activity, negative = cytotoxicity",[3],11.6% [at 8.08 µM]
same,"activity change, negative = cytotoxicity",[4],4.91% [at 8.08 µM]
same,"fluorescence, % of fluorescein control",[5],0.004% [at 9.17 µM]
same,"fluorescence, % of fluorescent control",[6],-0.238% [at 9.17 µM]
same,"fluorescence, % of fluorescein",[7],0.04% [at 9.17 µM]
same,"fluorescence, % of fluorescent control",[8],-0.225% [at 9.17 µM]
same,activity change,[9],-0.0646% [at 9.17 µM]
same,"fluorescence, % of fluorescent control",[10],-0.414% [at 9.17 µM]
same,"fluorescence, % of Rose Bengal",[11],-0.0951% [at 9.17 µM]
same,"fluorescence, % of fluorescent control",[12],-0.0659% [at 9.17 µM]
same,"fluorescence, % of fluorescein control",[13],0.113% [at 9.17 µM]
same,"fluorescence, % of fluorescent control",[14],-0.132% [at 9.17 µM]
same,activation,[15],1.09% [at 6.9 µM]
CCNC(=O)C1CC(C)CCC1C(C)C (stereo not given),Potency,[1],inactive
same,outcome,[2],inactive
same,Potency,[3],inactive
same,outcome,[4],inactive
same,outcome,[5],inactive
same,outcome,[6],inactive
same,outcome,[7],inactive
same,outcome,[8],inactive
same,outcome,[9],inactive
same,outcome,[11],inactive
same,outcome,[12],inactive
same,outcome,[13],inactive
same,outcome,[14],inactive
same,Potency,[15],inactive
C=C(C)C(=O)OCCOP(=O)(O)OCCOC(=O)C(=C)C,Potency,[1],inactive
same,Potency,[3],inactive
same,outcome,[4],inactive
same,Potency,[16],inactive
same,outcome,[17],inactive
same,outcome,[5],inactive
same,outcome,[18],inactive
same,outcome,[6],inactive
same,outcome,[7],inactive
same,outcome,[8],inactive
same,outcome,[9],inactive
same,outcome,[10],inactive
same,outcome,[12],inactive
same,outcome,[13],inactive
same,outcome,[14],inactive
same,Potency,[15],inactive
same,outcome,[19],inactive
CCCCC(CC)COCCO (stereo not given),outcome,[2],inactive
same,Potency,[3],inactive
same,outcome,[4],inactive
same,Potency,[16],inactive
same,outcome,[17],inactive
same,outcome,[5],inactive
same,outcome,[18],inactive
same,outcome,[6],inactive
same,outcome,[7],inactive
same,outcome,[8],inactive
same,outcome,[9],inactive
same,outcome,[10],inactive
same,outcome,[12],inactive
same,outcome,[13],inactive
same,outcome,[14],inactive
same,Potency,[15],inactive
COC(=O)CCc1ccc(OCC(O)CNC(C)C)cc1 (stereo not given),outcome,[2],inactive
same,Potency,[3],inactive
same,outcome,[4],inactive
same,Potency,[16],inactive
same,outcome,[17],inactive
same,outcome,[5],inactive
same,outcome,[6],inactive
same,outcome,[7],inactive
same,outcome,[8],inactive
same,outcome,[9],inactive
same,outcome,[11],inactive
same,outcome,[12],inactive
same,outcome,[13],inactive
same,outcome,[14],inactive
same,Potency,[15],inactive
N[C@@H](CCC(=O)N[C@@H](CS)C(=O)NCC(=O)O)C(=O)O,outcome,[2],inactive
same,Potency,[3],inactive
same,outcome,[4],inactive
same,Potency,[16],inactive
same,outcome,[17],inactive
same,outcome,[5],inactive
same,outcome,[18],inactive
same,outcome,[6],inactive
same,outcome,[7],inactive
same,outcome,[8],inactive
same,outcome,[9],inactive
same,outcome,[10],inactive
same,outcome,[11],inactive
same,outcome,[12],inactive
same,outcome,[13],inactive
same,outcome,[14],inactive
CCCOC(OCCC)OCCC,Potency,[3],inactive
same,outcome,[4],inactive
same,outcome,[17],inactive
same,outcome,[5],inactive
same,outcome,[18],inactive
same,outcome,[6],inactive
same,outcome,[7],inactive
same,outcome,[8],inactive
same,outcome,[9],inactive
same,outcome,[10],inactive
same,outcome,[11],inactive
same,outcome,[12],inactive
same,outcome,[13],inactive
same,outcome,[14],inactive
same,Potency,[15],inactive
same,outcome,[19],inactive
O=C1c2cccc3c2[C@H](CCC3)CN1[C@@H]1CN2CCC1CC2,outcome,[2],inactive
same,outcome,[4],inactive
same,Potency,[16],inactive
same,outcome,[17],inactive
same,outcome,[5],inactive
same,outcome,[18],inactive
same,outcome,[7],inactive
same,outcome,[8],inactive
same,outcome,[9],inactive
same,outcome,[11],inactive
same,outcome,[12],inactive
same,outcome,[13],inactive
same,outcome,[14],inactive
same,Potency,[15],inactive
same,outcome,[19],inactive
CCCCCCOc1ccccc1C(N)=O,Potency,[1],inactive
same,Potency,[3],inactive
same,outcome,[4],inactive
same,Potency,[16],6.68 µM (active)
same,outcome,[17],inactive
same,outcome,[5],inactive
same,outcome,[18],inactive
same,outcome,[6],inactive
same,outcome,[7],inactive
same,outcome,[8],inactive
same,outcome,[9],inactive
same,outcome,[10],inactive
same,outcome,[11],inactive
same,outcome,[12],inactive
same,outcome,[13],inactive
same,outcome,[14],inactive
same,Potency,[15],inactive
COc1cc(N)ccc1C,outcome,[2],inactive
same,outcome,[4],inactive
same,Potency,[16],inactive
same,outcome,[17],inactive
same,outcome,[5],inactive
same,outcome,[18],inactive
same,outcome,[6],inactive
same,outcome,[7],inactive
same,outcome,[8],inactive
same,outcome,[9],inactive
same,outcome,[10],inactive
same,outcome,[12],inactive
same,outcome,[13],inactive
same,outcome,[14],inactive
same,Potency,[15],inactive
CCCCCCCCSCC,Potency,[3],inactive
same,outcome,[4],inactive
same,outcome,[17],inactive
same,outcome,[5],inactive
same,outcome,[6],inactive
same,outcome,[7],inactive
same,outcome,[8],inactive
same,outcome,[9],inactive
same,outcome,[10],inactive
same,outcome,[11],inactive
same,outcome,[12],inactive
same,outcome,[13],inactive
same,outcome,[14],inactive
same,Potency,[15],inactive
CCN(CC)CC(=O)Nc1c(C)cccc1C,outcome,[2],inactive
same,Potency,[3],inactive
same,outcome,[4],inactive
same,Potency,[16],inactive
same,outcome,[17],inactive
same,outcome,[5],inactive
same,outcome,[18],inactive
same,outcome,[6],inactive
same,outcome,[7],inactive
same,outcome,[8],inactive
same,outcome,[9],inactive
same,outcome,[10],inactive
same,outcome,[11],inactive
same,outcome,[12],inactive
same,outcome,[13],inactive
same,outcome,[14],inactive
same,Potency,[15],inactive
same,outcome,[19],inactive
COP(=O)(OC)OC(c1ccc(Cl)cc1)P(=O)(OC)OC (stereo not given),Potency,[1],inactive
same,Potency,[3],inactive
same,outcome,[4],inactive
same,Potency,[16],inactive
same,outcome,[17],inactive
same,outcome,[5],inactive
same,outcome,[6],inactive
same,outcome,[7],inactive
same,outcome,[8],inactive
same,outcome,[9],inactive
same,outcome,[11],inactive
same,outcome,[12],inactive
same,outcome,[13],inactive
same,outcome,[14],inactive
same,Potency,[15],inactive
same,outcome,[19],inactive
CC(=O)Nc1ccc(S(=O)(=O)Cl)cc1,outcome,[2],inactive
same,Potency,[3],inactive
same,outcome,[4],inactive
same,outcome,[17],inactive
same,outcome,[5],inactive
same,outcome,[18],inactive
same,outcome,[6],inactive
same,outcome,[7],inactive
same,outcome,[8],inactive
same,outcome,[9],inactive
same,outcome,[10],inactive
same,outcome,[11],inactive
same,outcome,[12],inactive
same,outcome,[13],inactive
same,outcome,[14],inactive
same,Potency,[15],inactive
same,outcome,[19],inactive
COc1nccnc1NS(=O)(=O)c1ccc(N)cc1,Potency,[1],inactive
same,Potency,[3],inactive
same,outcome,[4],inactive
same,outcome,[5],inactive
same,outcome,[18],inactive
same,outcome,[6],inactive
same,outcome,[7],inactive
same,outcome,[8],inactive
same,outcome,[9],inactive
same,outcome,[10],inactive
same,outcome,[11],inactive
same,outcome,[12],inactive
same,outcome,[13],inactive
same,outcome,[14],inactive
